Among all 330,000 compounds or so, about 20 (0.006%) were called active. Where a call stands in place of a potency, no number is given. About 1% were inconclusive and are not listed. The sample holds actives, similar compounds and a random draw of the others, so the mix is not that of the screen. Calls come from the whole dose curve; as a rule, active = well fitted inhibition curve with a large enough effect; inconclusive = small, poorly fitted or top-dose-only effect, or effect the other way; inactive = flat fitted curve, though single readings scatter.
Potency is the fitted concentration of half-maximal effect.

Sequence of Protein phosphatase EYA2 (Homo sapiens) (O00167 whole entry, looked up, the tested form may be a part): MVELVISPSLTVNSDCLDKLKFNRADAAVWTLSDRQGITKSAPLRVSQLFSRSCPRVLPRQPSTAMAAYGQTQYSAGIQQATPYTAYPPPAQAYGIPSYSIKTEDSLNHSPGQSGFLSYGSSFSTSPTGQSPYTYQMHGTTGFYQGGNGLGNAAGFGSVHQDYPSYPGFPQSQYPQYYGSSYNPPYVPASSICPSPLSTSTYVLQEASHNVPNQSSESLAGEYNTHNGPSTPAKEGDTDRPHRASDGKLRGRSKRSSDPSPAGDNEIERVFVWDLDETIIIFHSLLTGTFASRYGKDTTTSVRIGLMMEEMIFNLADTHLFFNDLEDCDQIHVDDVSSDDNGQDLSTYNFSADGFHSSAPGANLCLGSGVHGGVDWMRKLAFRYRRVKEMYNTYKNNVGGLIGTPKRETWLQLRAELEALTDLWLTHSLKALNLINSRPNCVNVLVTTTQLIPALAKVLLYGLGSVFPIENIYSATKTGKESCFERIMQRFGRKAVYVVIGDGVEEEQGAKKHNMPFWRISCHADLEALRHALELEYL

The assay deals with Protein phosphatase EYA2 (Homo sapiens) (UniProt O00167). As to the kind of experiment: qHTS Assay for Inhibitors of the Phosphatase Activity of Eya2. The note with it: recombinant Eya2, OMFP fluorescence dephosphorylation (OMFP is methylfluorescein phosphate); series mostly up to 76.9 µM. From the text:
The Eya family of proteins are essential co-activators of the Six1 transcription factor. Six1 is a developmental gene that is abnormally re-expressed in a large percentage of breast cancers. This over-expression plays a causal role in the initiation and metastatic development of breast cancers. The Eya family of proteins was also found to contain a unique HAD phosphatase domain with protein tyrosine phosphatase activity which can potentially play a role in Six1-mediated breast tumorigenesis. […] We have developed and optimized a 1536 well fluorescence-based HTS assay targeting the phosphatase activity of Eya2. Inhibitors found against Eya2 could serve as potential therapeutic tools to inhibit Six1-mediated breast tumorigenesis and to increase the efficiency of radiation and certain chemo therapy. These inhibitors could also be used as chemical probes to study the function of Eya2's phosphatase activity and its role in Six1-mediated breast tumorigenesis.
The Eya2 enzyme was kindly provided by the laboratory of Dr. Rui Zhao. The 3-O-methyl-fluorescein phosphate (OMFP) substrate and all buffer reagents were purchased from Sigma Aldrich. qHTS Assay Setup: 1. Buffer- 50 mM HEPES pH 7.5, 50 mM NaCl, 5 uM MgCl2, 0.05% BSA, 1 mM DTT. 2. OMFP Stock- 10 mM solution prepared in 100% DMSO and stored in single use aliquots at -20C. Assay Procedure- 1. Dispense 1.5 ul per well of Eya2 at 0.2 uM in black medium binding 1536 well Greiner plate 2. Transfer 23 nl of compound and control compound (EGTA) to plate 3. Incubate at ambient for 10 minutes 4. Dispense 1.5 ul per well of OMFP at 50 uM 5. Incubate at ambient for 10 minutes 6. Read on ViewLux using Excitation = 485 nm, Emission = 525 nm
(In general: qHTS replaces the single test concentration by a dilution series.)
For the compound `CCOc1cc(/C=N/Nc2cc(C)nc3ccc(C)cc23)ccc1O`, the activity, negative = inhibition entry was “inactive”.

For `CCCCc1ccc(NC(=S)N2CCCC(CO)C2)cc1` (stereo not given), the activity, negative = inhibition result is “inactive”. For the compound `O=C(C[C@H]1C/C=C\C[C@@H](NC(=O)OCC2c3ccccc3-c3ccccc32)C(=O)O[C@@H](c2ccccc2)CNC1=O)N[C@H](CO)Cc1ccccc1`, the activity, negative = inhibition entry was “inactive”. With `N#CCSc1nc(-c2ccccc2)nc2ccc(F)cc12`, the activity, negative = inhibition entry is “inactive”. On the same count and under the same terms, then `O=C(NCc1cccnc1)c1ccc(CS(=O)(=O)c2ccc(Br)cc2)o1`, with “inactive”. Take `CCN(CC)Cc1c(C(=O)N/N=C/c2cccc(OCc3ccc(F)cc3)c2)nnn1-c1nonc1N`: the activity, negative = inhibition entry is “inactive”. For the compound `C=CCC1(CC=C)CCCN1C(=O)c1cc(COc2ccc(-n3cncn3)cc2)on1`, the activity, negative = inhibition entry was “inactive”. For `CCn1ccnc1CN(C)C(=O)c1ccc2nc(Cc3ccc(OC)cc3)oc2c1`, the activity, negative = inhibition entry was “inactive”. Consider `NS(=O)(=O)c1ccc(CCNS(=O)(=O)c2cccc3cccnc23)cc1`, for which the activity, negative = inhibition entry was “inactive”. In the case of `Cc1ccc(S(=O)(=O)N(CC(=O)N/N=C/c2ccc(F)cc2)c2cccc3cccnc23)cc1`, the activity, negative = inhibition result was “inactive”. Take `O=C1CCC([N+](=O)[O-])C(c2ccccc2Br)N1` (stereo not given): the activity, negative = inhibition result is “inactive”. As to `CC(C)CN(C(=O)CN1CCN(S(=O)(=O)c2ccccc2)CC1)c1c(N)n(CC(C)C)c(=O)[nH]c1=O`, the activity, negative = inhibition result was “inactive”. On the same count and under the same terms, next, `CCn1cc(CN2CCC(n3nccc3NC(=O)CCCc3ccccc3)CC2)c(C)n1`: “inactive”; `O=C(CCc1ccc(S(=O)(=O)N2CCOCC2)cc1)Nc1ccc2ccccc2c1`: “inactive”; `CN(C)C(=O)CCc1ccc2c3c([nH]c2c1)[C@]1(C)[C@@H](C(=O)N2CCOCC2)C[C@H](CC(=O)NCCc2ccccn2)C(=O)N1CC3`: “inactive”. On to `Cc1ccc(-n2cc(CN(C)Cc3nccn3C)c(-c3cccc(C)c3)n2)cc1`, for which the activity, negative = inhibition result was “inactive”. Consider `COn1c(=O)c(=O)n(OC)c2ccccc21`, for which the activity, negative = inhibition entry was “inactive”. Consider `O=C(NCc1cc(C(F)(F)F)cc(C(F)(F)F)c1)C1CC(c2cccc(F)c2)=NO1` (stereo not given), for which the activity, negative = inhibition result was “inactive”. With `CCN(CC)c1ccc(S(=O)(=O)N2CCOCC2)cc1NC(=O)CSc1cccc[n+]1[O-]`, the activity, negative = inhibition entry is “inactive”. In the case of `COC(=O)C1CCCCN1C(=O)c1ccc(OC2CCN(C(C)=O)CC2)c(OC)c1` (stereo not given), the activity, negative = inhibition entry was “inactive”. On the same count and under the same terms, then `COC(=O)c1ccccc1NC(=O)CSc1n[nH]c(-c2ccncc2)n1`, with “inactive”; and `CCN(CC)P(=O)(C(NC(=O)OC)C(F)(F)C(F)(F)C(F)(F)C(F)F)N(CC)CC` (stereo not given), with -3.75% [at 15.4 µM] (inactive). Consider `Cc1c(C#N)c2ncn(CC#N)c(=O)c2n1-c1ccccc1`, for which the activity, negative = inhibition entry is “inactive”. With `CCN1CCN(c2nc(Nc3cc(OC)ccc3OC)nc(Nc3cc(OC)ccc3OC)n2)CC1`, the activity, negative = inhibition entry is “inactive”.

Turning to `CCOC(=O)C1CN(S(=O)(=O)c2ccc(F)cc2)C1`, the activity, negative = inhibition result is “inactive”.

Turning to `CC(C)C(NC(=O)c1c(F)cccc1F)C(=O)NNC(=O)c1ccccc1` (stereo not given), the activity, negative = inhibition entry is “inactive”. On the same count and under the same terms, then `COc1ccc(COC(=O)c2ccc(Cl)c(S(=O)(=O)N3CCOCC3)c2)cc1F`, with “inactive”.

With `CCc1cc(C(=O)OC)c(NC(=O)CC2Sc3ccc(C(F)(F)F)cc3NC2=O)s1` (stereo not given), the activity, negative = inhibition entry is “inactive”. As to `Nc1ncnc2c1c(I)cn2[C@@H]1C[C@H](N)[C@@H](O)[C@H]1O`, the activity, negative = inhibition entry is “inactive”. For `O=S(=O)(/C=C/c1ccccc1)NCCc1ccccn1`, the activity, negative = inhibition result is “inactive”.

On to `S=c1[nH]ccn1-c1ccc(Cl)cc1`, for which the activity, negative = inhibition result was “inactive”. Still for that read-out and setting: then `CCC1Sc2ccc(S(=O)(=O)CCC(=O)NCc3cccs3)cc2NC1=O` (stereo not given), with “inactive”. `O=S1(=O)CCC(NC(=S)SCc2ccccc2Br)C1` (stereo not given): the activity, negative = inhibition result was “inactive”. As to `C=CCC[C@@H](Cc1ccc(F)cc1)C(=O)OC[C@H](Cc1c[nH]c2ccccc12)NC(=O)[C@@H](CC=C)CC(=O)N(CCO)Cc1ccccc1`, the activity, negative = inhibition entry was “inactive”.

For the compound `COc1ccc(NC(=O)C/C(C)=N/NC(=O)c2cnccn2)cc1Cl`, the activity, negative = inhibition result is “inactive”. Take `CN(c1ccc(OCC(=O)OCC(=O)Nc2cccc([N+](=O)[O-])c2)cc1)S(=O)(=O)c1ccc(F)cc1`: the activity, negative = inhibition entry was “inactive”.

Turning to `O=C(NCc1ccccc1Cl)C(=O)NCC1CCCN1S(=O)(=O)c1cccs1` (stereo not given), the activity, negative = inhibition result is “inactive”.

With `CCOc1cc(/C=C2/N=C(c3ccc(C(C)(C)C)cc3)OC2=O)cc(Cl)c1OS(C)(=O)=O`, the activity, negative = inhibition result was “inactive”.

For `COc1cccc2cc(-c3cc(=O)oc4cc(C)c(O)cc34)oc12`, the activity, negative = inhibition entry was “inactive”. Turning to `Cc1cc(C)nc(SC2CCCCC2NS(=O)(=O)c2ccc(Cl)cc2)n1` (stereo not given), the activity, negative = inhibition entry is “inactive”. `NC(=O)Cn1nc([N+](=O)[O-])nc1Oc1ccc(Br)cc1`: the activity, negative = inhibition entry is “inactive”. In the case of `O=c1ccc2cc(S(=O)(=O)N3CCN(c4ccccc4)CC3)ccc2o1`, the activity, negative = inhibition entry is “inactive”. Turning to `Cc1cc(=O)[nH]c(N/N=C/c2c(C)nn(-c3ccccc3Cl)c2Cl)n1`, the activity, negative = inhibition result was “inactive”.

Consider `O=C(Cc1ccccc1Cl)N1CCN(c2ccccn2)CC1`, for which the activity, negative = inhibition entry was “inactive”. On to `CCNc1nc(Oc2ccc(C(=O)OC)cc2)nc(N2CCOCC2)n1`, for which the activity, negative = inhibition entry is “inactive”.

With `Cc1cccc(Nc2nnc(SCC(=O)c3c(N)n(C4CC4)c(=O)[nH]c3=O)s2)c1C`, the activity, negative = inhibition result was “inactive”. On to `CC(C)=CCN1CCN(Cc2ccc(Oc3ncccn3)cc2)CC1CCO` (stereo not given), for which the activity, negative = inhibition entry was “inactive”. For the compound `CN(C)CCOc1cccc(Br)c1`, the activity, negative = inhibition entry was “inactive”. `O=C(CCc1nnc2ccc(NCCCN3CCCC3=O)nn12)NCc1ccccc1Cl`: the activity, negative = inhibition result was “inactive”.

As to `Cn1c2ccc(F)cc2c2nnc(NN)nc21`, the activity, negative = inhibition result is “inactive”. As to `CC1=CC2=NC(=O)CC(C)(C(=O)N(CC(=O)NC(C)(C)C)Cc3ccccc3)N2C=C1` (stereo not given), the activity, negative = inhibition result was “inactive”. Take `CCCc1nc(SCC(=O)Nc2ccccc2OC)c2c(=O)n(C)c(=O)n(C)c2n1`: the activity, negative = inhibition result is “inactive”.

On to `C=CCOc1ccc(C(=O)Nc2ccccc2C(=O)N2CCCC2)cc1`, for which the activity, negative = inhibition entry was “inactive”. On to `CCOc1ccc(C(=O)CCC(=O)Nc2ccncc2)cc1`, for which the activity, negative = inhibition result was “inactive”. As to `CCCCOC(=O)Nc1nccs1`, the activity, negative = inhibition entry is “inactive”. `O=C(NC(Cc1c[nH]c2ccccc12)C(=O)O)/C(=C/c1ccco1)NC(=O)c1ccccc1` (stereo not given): the activity, negative = inhibition entry was “inactive”. Take `N#Cc1cccc(OC(=O)c2ccc3c(=O)n4c(nc3c2)CCC4)c1`: the activity, negative = inhibition entry is “inactive”.

Regarding `CCCCNS(=O)(=O)c1ccc(S(=O)(=O)n2cnc3ccccc32)cc1`, the activity, negative = inhibition entry was “inactive”. As for `COc1ccc2[nH]c(C)c(CCN(Cc3cccs3)C(=S)Nc3ccccc3OC)c2c1`, the activity, negative = inhibition entry was “inactive”.

Take `Cc1ccc2c(Cl)c(C(=O)NCCCn3ccnc3)sc2c1`: the activity, negative = inhibition entry was “inactive”. For the compound `O=C(COc1ccc([N+](=O)[O-])cc1)Nc1cccc(C(=O)Nc2ccccc2C(=O)O)c1`, the activity, negative = inhibition result was “inactive”. Take `CC1(C)CC(O)C(CCC(O)c2ccccc2)C(C)(C)N1` (stereo not given): the activity, negative = inhibition result is “inactive”. For the compound `CCOc1ccc(CCNC(=O)CN2C(=O)NC3(CCc4ccccc43)C2=O)cc1OCC` (stereo not given), the activity, negative = inhibition entry is “inactive”. `C#CCOCCOCCOCCNc1nc(N2CCN(C(=O)CCCCCCCCCCNC(=O)[C@H]([C@@H](C)CC)n3cc(CCCCN=C(N)N)nn3)CC2)nc(N2CCN(C(=O)CCCCCCCCCCNC(=O)[C@H](CO)n3cc(CCCSC)nn3)CC2)n1`: the Potency was 31.6 µM (active). Regarding `CCS(=O)(=O)c1ccc(-c2cccc(NC(=O)c3ccc(Br)o3)c2)nn1`, the activity, negative = inhibition entry is “inactive”.

The record behind these values is PubChem BioAssay AID488837 (National Center for Advancing Translational Sciences (NCATS), 2010).
